This passage reports outcome results from PubChem BioAssay AID504909 (Southern Research Specialized Biocontainment Screening …, 2011).

Measured potencies and affinities stand elsewhere. Calls of active or inactive are those of the source. No rule for the calls is given here.

The nature of the test: Vero cell cytotoxicity, dose response, cytotoxicity control for M. tuberculosis growth inhibitor project, Vero cells, purified and synthesized compounds, set 5 (AID 504909). Conditions: series mostly up to 100 µM.
In the case of `CC[C@@H](CO)NCCN[C@@H](CC)CO`, the result was inactive.

On to `COc1ccc(NC(=O)CSc2nc3ccccc3c(=O)[nH]2)cc1`, for which the call was inactive.

With `O=C(CSc1ncccn1)NC1CCCCC1`, the result was inactive.

As for `CN(C)C(=O)CSc1nc2ccccc2c(=O)[nH]1`, the result was inactive.

On to `CC(C)CCNC(=O)CSc1nc2c(c(=O)[nH]1)CCC2`, for which the outcome was inactive.

For `COc1cccc(NC(=O)CSc2nc3c(c(=O)[nH]2)CCC3)c1`, the compound was classed as inactive.

With `Cc1cc(=O)[nH]c(=S)[nH]1`, the compound was classed as inactive.

With `Cc1nc(SCC(=O)N(C)c2ccccc2)[nH]c(=O)c1C`, the compound was called inactive.
